NR3A LBD binder: binders of NR3A ligand-binding domain, primary screen, biophysical, differential scanning fluorimetry, uHTS | Glutamate receptor ionotropic, NMDA 3A (GRIN3A) ligand-binding domain | NR3A LBD differential scanning fluorimetry, Tm shift; 0% = protein alone, 100% = glycine-bound protein | Tm shift relative to glycine control, % at 25 µM | actives 2.5% (n = 340,000) | AID 1259313, 2017;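 active = melting temperature shift of at least 10% of the positive control shift, at one fixed dose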
ZTA DNA inh: blocks Epstein-Barr virus ZTA, an EBNA-1 counter-screen. ZTA-DNA binding, fluorescence polarization. inhibition, % at 11 µM. actives 0.15% (n = 320,000); in the data active = inhibition above about 33%
Target sequence (P03206 whole entry, looked up): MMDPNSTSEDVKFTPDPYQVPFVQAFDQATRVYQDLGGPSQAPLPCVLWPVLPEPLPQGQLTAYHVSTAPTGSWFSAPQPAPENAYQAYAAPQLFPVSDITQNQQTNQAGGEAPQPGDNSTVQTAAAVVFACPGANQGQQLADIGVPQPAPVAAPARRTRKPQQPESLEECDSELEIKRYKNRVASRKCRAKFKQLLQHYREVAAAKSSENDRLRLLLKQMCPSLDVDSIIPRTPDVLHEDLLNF
EBNA-1 inhibitor: EBNA-1 DNA-binding inhibitors, primary screen, biochemical, fluorescence polarization; inhibition, % at 14.8 µM; actives 0.34% (n = 300,000); in the data active = inhibition above about 28%
TPT1 inh: Candida albicans TPT1 enzyme inhibitors, primary screen, biochemical, fluorescence polarization; tRNA 2'-phosphotransferase TPT1 (Candida albicans SC5314); actives 0.81% (n = 300,000); inhibition, % at 5 µM; recombinant caTPT1, FP RNA substrate dephosphorylation; AID 1962, 2009;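 active = inhibition above the mean of all tested compounds plus 3 SD, set per screening campaign, cut at about 24% in these data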;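 note: plate controls were DMSO alone for no effect and ferristatin control at 100 nM for full effect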
dFosB activator: activators of delta FosB homodimer, primary screen, biochemical, fluorescence polarization, TAMRA-CDK5 oligo, single point; Protein FosB (Mus musculus), P13346; purified delta FosB; percent of positive-control signal above neutral wells; activation, % at 25 µM; actives 0.99% (n = 340,000);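 active = mean activation above about 17%, with every replicate also reaching it, limit read from the data, passing the limit was not always enough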
Rpn11 inh: Rpn11 (PSMD14) deubiquitinase inhibitors, primary screen, biochemical, fluorescence polarization, uHTS | inhibition, % at 20 µM | human 26S proteasome, Ub4-pepOG fluorescence polarization; 20S core pre-blocked with epoxomicin | 26S proteasome non-ATPase regulatory subunit 14 (Homo sapiens), O00487 | actives 0.59% (n = 360,000) | AID 588493, 2011;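 active = inhibition at 20 µM, scaled to each plate's controls, above about 33%, limit read from the data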
The depositor's hits bear a star. This is a sample that favours compounds with a hit; in the whole collection about 4.5% have one here.

For Cc1cc(C(=O)NC2CC(C)(C)Cc3c2cnn3-c2cccc(F)c2)nn1C (stereo not given) the results were NR3A LBD binder 12*, ZTA DNA inh 1, EBNA-1 inhibitor -5, TPT1 inh 5, dFosB activator -2 and Rpn11 inh -1.
For Cc1ccccc1OCc1nnc(SCC(=O)Nc2ccc3c(c2)OCO3)n1C the results were NR3A LBD binder 1, ZTA DNA inh -11, EBNA-1 inhibitor 7, TPT1 inh -1, dFosB activator -5 and Rpn11 inh 8.
Cc1cccc(NS(=O)(=O)c2nnc(NC(=O)c3ccc(Cl)cc3)s2)c1 was read as NR3A LBD binder -2, ZTA DNA inh 3, EBNA-1 inhibitor -5, TPT1 inh 2, dFosB activator 11 and Rpn11 inh 8.
`CCOc1ccc(CC(=O)Nc2cccc(-c3ccc4nnc(C)n4n3)c2)cc1` gave NR3A LBD binder -1, ZTA DNA inh 4, EBNA-1 inhibitor 1, TPT1 inh -1, dFosB activator 89* and Rpn11 inh -18.
`COc1ccc(NC(=O)Nc2ccc(Br)c(C)c2)cc1` gave NR3A LBD binder 25*, ZTA DNA inh -12, EBNA-1 inhibitor 6, TPT1 inh -1, dFosB activator 3 and Rpn11 inh -6.
Screening O=C(CSc1ccccc1)N1CCCC(Nc2ccccc2)C1 (stereo not given) returned NR3A LBD binder 2, ZTA DNA inh 11, EBNA-1 inhibitor 1, TPT1 inh -1, dFosB activator -4 and Rpn11 inh 3.
Screening COc1ccc(CCNC(=O)c2nnn(CC(=O)Nc3ccccc3C)c2N)cc1OC returned NR3A LBD binder 1, ZTA DNA inh 3, EBNA-1 inhibitor 8, TPT1 inh 3, dFosB activator 16 and Rpn11 inh 0.
`COc1ccccc1NC(=O)NNC(=O)c1ccc(-c2ccccc2)cc1` gave NR3A LBD binder -14, ZTA DNA inh 18, EBNA-1 inhibitor -3, TPT1 inh 0, dFosB activator -9 and Rpn11 inh -12.
`COc1ccc(CCNC(=O)c2ccc3c(=O)n4c(nc3c2)CCC4)cc1OC` gave NR3A LBD binder -1, dFosB activator 2 and Rpn11 inh 0.
O=Cc1c(OCc2ccccc2)ccc2ccccc12 was read as NR3A LBD binder -9, ZTA DNA inh 8, EBNA-1 inhibitor 8, TPT1 inh 0, dFosB activator -3 and Rpn11 inh 2.
`Cc1ccc(C(=O)Nc2ccccc2OC(F)F)cc1` gave NR3A LBD binder 13*, ZTA DNA inh 13, EBNA-1 inhibitor -2, TPT1 inh 3, dFosB activator -1 and Rpn11 inh -2.
CCCCOc1ccc(C(=O)Nn2cnnc2)cc1 was read as NR3A LBD binder 14*, ZTA DNA inh -26, EBNA-1 inhibitor -11, TPT1 inh 0, dFosB activator -4 and Rpn11 inh -4.
Screening CCOc1ccc(CCNC(=O)COC(=O)c2nccnc2N)cc1OCC returned NR3A LBD binder 1, ZTA DNA inh -6, EBNA-1 inhibitor -15, TPT1 inh 2, dFosB activator -6 and Rpn11 inh 9.
Screening CCOc1ccc(NC(=O)COC(=O)Cc2ccsc2)cc1 returned NR3A LBD binder 34*, dFosB activator 1 and Rpn11 inh -5.
`COc1cccc(/C(O)=C/c2nc3ccc(C(=O)NCCc4cccc(C)c4)cc3[nH]c2=O)c1` gave NR3A LBD binder -3, ZTA DNA inh 6, EBNA-1 inhibitor 5, TPT1 inh -2, dFosB activator -4 and Rpn11 inh 27.
O=C(Cc1cccs1)Nc1cc(SCCO)cc([N+](=O)[O-])c1 was read as NR3A LBD binder -5, ZTA DNA inh -14, EBNA-1 inhibitor 7, TPT1 inh -5, dFosB activator 0 and Rpn11 inh 4.
Screening COc1cccc(/C=C2\Oc3cc(OCC(=O)N4CCCC4)ccc3C2=O)c1OC returned NR3A LBD binder -2, ZTA DNA inh 0, EBNA-1 inhibitor -1, TPT1 inh -1, dFosB activator -7 and Rpn11 inh 2.

Screening data: PubChem BioAssay, several laboratories
